AHR act: AHR activators, primary screen, cell-based, luminescence, luciferase reporter, human. activation, % at 5 µM. 2.5% of 320,000 active. AHR-responsive luciferase reporter cells; in the data active = activation above about 47%
hcDAF-12 act: H. contortus DAF-12 nuclear receptor activators, primary screen, cell-based, luminescence, HEK293, lit1-tk-luc reporter. HEK293 hcDAF-12 lit1-tk-luc reporter; 0% DMSO, 100% Δ7-dafachronic acid. activation, % at 6.8 µM. 1.4% of 370,000 active;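 active = activation above the mean of all tested compounds plus 3 SD, cut at about 5.5% in these data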
DAX1 inh-1: DAX1 (NR0B1) inhibitors on StAR promoter, primary screen, cell-based, luminescence, SF-1 (NR5A1), full-length DAX-1; HEK293T StAR-luciferase reporter, SF-1/DAX-1 repression relief; inhibition, % at 6.8 µM; 1.1% of 370,000 active; AID 652010, 2013;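 active = inhibition above the mean over all tested compounds plus 3 SD, cut at about 3.6% in these data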;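 also: higher inhibition means more luminescence from relief of DAX-1 repression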
hgDAF-12 ag: H. glycines DAF-12 receptor agonists, primary screen, cell-based, luminescence, HEK293, GAL4 fusion, UAS-luciferase | HEK293 GAL4-hgDAF12 UAS-luciferase reporter, agonist luminescence; normalized to butyrate control | activation, % at 6.8 µM | 1.8% of 370,000 active;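 active = activation above a cutoff set at the mean of all screened compounds plus 3 SD, cut at about 10% in these data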
DAX1 inh-2: DAX1 (NR0B1) inhibitors, primary screen, cell-based, HEK293, Gal4-DAX1, luciferase luminescence; Nuclear receptor subfamily 0 group B member 1 (Homo sapiens), P51843; HEK293 Gal4-DAX1 luciferase reporter; inhibition, % at 6.75 µM; 0.99% of 340,000 active; AID 504766, 2011;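 active = inhibition above the mean over all tested compounds plus 3 SD, cut at about 4.2% in these data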;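 also: inhibition shows as a rise in luminescence from relieved DAX1 repression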
Target sequence (P51843 207-470 limits assumed): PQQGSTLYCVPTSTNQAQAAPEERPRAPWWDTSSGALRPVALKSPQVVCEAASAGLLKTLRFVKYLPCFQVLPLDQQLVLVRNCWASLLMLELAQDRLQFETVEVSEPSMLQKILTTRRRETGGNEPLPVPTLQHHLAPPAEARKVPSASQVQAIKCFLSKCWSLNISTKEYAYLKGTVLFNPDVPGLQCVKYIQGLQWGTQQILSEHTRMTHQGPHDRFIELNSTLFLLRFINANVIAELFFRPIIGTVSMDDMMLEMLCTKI
ssDAF12 agonist: S. stercoralis DAF-12 nuclear receptor activators, primary screen, cell-based, luminescence, HEK293, GRIP1 co-expression, lit1-tk-luc; HEK293 ssDAF-12/GRIP1 lit1-tk-luc reporter; % of 3 µM dafachronic acid response; activation, % at 6.8 µM; 1% of 370,000 active; AID 652126, 2013;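 active = activation above the mean over all tested compounds plus 3 SD, cut at about 0.9% in these data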
Numbers stand for hits; . = inactive; / = no result shown. Sampled rows, rich in hits. Any-hit rate of the full collection: about 5.7%.

SMILES	AHR act	hcDAF-12 act	DAX1 inh-1	hgDAF-12 ag	DAX1 inh-2	ssDAF12 agonist
COc1ccc(Nc2cc(Nc3cc(OC)c(OC)c(OC)c3)ncn2)cc1	59.3	.	.	.	.	.
COc1ccc(CN2CCC[C@]3(N[C@H](c4ccc(OC)cc4)[C@@H]4C(=O)N(C)C(=O)[C@@H]43)C2=O)cc1	/	.	.	.	.	.
COc1cccc(-c2cnc3c(NC=O)cc(-c4ccc(OC)cc4OC)cn23)c1	/	.	.	.	/	.
O=C(c1cc(-c2cccc(O)c2)on1)N1CCCC1	.	.	.	13	.	.
NC(CO)(CO)COCc1ccccc1	.	.	.	.	.	1.3
Cc1cc2nc3n(c2cc1C)CCCN3	72.5	.	.	.	.	.
CCc1c(-c2ccccc2)nc2sc3c(c2c1N)CCCC3	.	.	.	.	.	.
Cc1ccc(C(=O)N/N=C\c2ccccc2[N+](=O)[O-])cn1	/	.	.	.	.	.
Cc1ccc(S(C)(=O)=NC(=O)NC(=O)c2c(Cl)cccc2Cl)cc1 (stereo not drawn)	.	.	.	.	4.9	.
Cc1cccc(N=C2NC(=O)/C(=C/c3cccnc3)S2)c1C	47.2	.	.	.	.	.
CCCN(C)C1CN(Cc2cn(Cc3ccc(F)cc3)nn2)S(=O)(=O)C1 (stereo not drawn)	/	.	.	.	/	.
O=C(CNC(=O)c1ccccc1F)OCCOc1cccc(Cl)c1	.	.	.	.	.	.
NCCCn1c(C(=O)c2cc(Cl)c(N)c(Cl)c2)c2ccccc2[n+]1[O-]	72	.	.	.	.	.
NS(=O)(=O)c1ccc(CCNC(=O)COC(=O)C2COc3ccccc3O2)cc1 (stereo not drawn)	.	.	.	.	.	.
Cc1nn(S(=O)(=O)c2ccc(F)cc2)c(C)c1S(=O)(=O)N1CCCCC1	.	.	.	.	.	.
COc1cc(C(=O)Nc2ccc(C)cc2)c2ccccc2n1	.	5.7	.	.	.	.
CCOc1ccccc1NC(=O)Nc1cccc(S(N)(=O)=O)c1	48	.	.	.	/	.
CC(=O)Nc1cccc(-c2cc3c(c4c2ccn4C)C2CCC3O2)c1 (stereo not drawn)	/	.	.	.	/	.
O=C(NCCc1c[nH]c2ccccc12)c1cccnc1	.	.	.	.	.	1.9
COCCCNC(=O)CC1C[C@H](C(=O)N(C(C)C)C(C)C)[C@@]2(C)c3[nH]c4ccccc4c3CCN2C1=O (stereo partly drawn)	.	.	.	.	.	.
O=C(CSc1n[nH]c(-c2ccco2)n1)Nc1sc2c(c1C(=O)Nc1ccccc1)CCCC2	48	.	.	.	.	.
O=C1C2CC=C(Cl)CC2C(=O)N1CCc1c[nH]c2ccccc12 (stereo not drawn)	.	.	.	.	.	1.2
Fc1cccc(Cc2c(-c3cccc(Cl)c3)nc3ccc(Cl)cn23)c1	/	.	.	.	/	.
COc1ccc2c(Cl)c(C(=O)NN3CCN(C)CC3)sc2c1	.	.	.	.	.	.
CS(=O)(=O)c1ccccc1C(=O)Nc1cc2c(cc1C(=O)O)OCCCO2	.	.	.	.	5.8	.
SMILES	AHR act	hcDAF-12 act	DAX1 inh-1	hgDAF-12 ag	DAX1 inh-2	ssDAF12 agonist
N/C(=N/OC(=O)c1ccccc1Cl)c1nonc1N	.	.	.	12	.	.
O=C(COc1ccccc1F)Nc1ccc2c(c1)CCC2	.	.	3.7	15	.	.
Oc1nc(Nc2ccccc2)sc1/C=C1\C=Nc2ccccc21	147	.	.	.	.	.
Cc1nnc(-c2cccc(Br)c2)c2cn(-c3ccc(Br)cc3)nc12	89	.	.	.	.	.
O=c1c2ccccc2sn1-c1ccc(F)cc1	.	.	.	.	.	.
Cc1cccc(/C=N/n2c(-c3cc(-c4ccccc4)n[nH]3)n[nH]c2=S)c1	.	.	.	.	.	.
Oc1ccccc1/C=N/Nc1nccnc1Cl	.	.	.	.	.	.
